Columns and labels:
Assay in all cases: log2 ratio of Biotin-Ahx-Ub-VS probe labelling (fragment/DMSO); higher = less target engagement (more negative = stronger competition), active = hit call of the paper (q ≤ 0.05, log2 ratio ≤ -1)
Settings in all cases: compound concentration: 200 uM; treatment time: 3 h
[1] = molecular target: T1, USP19 (UniProt O94966)
T1 sequence (whole entry): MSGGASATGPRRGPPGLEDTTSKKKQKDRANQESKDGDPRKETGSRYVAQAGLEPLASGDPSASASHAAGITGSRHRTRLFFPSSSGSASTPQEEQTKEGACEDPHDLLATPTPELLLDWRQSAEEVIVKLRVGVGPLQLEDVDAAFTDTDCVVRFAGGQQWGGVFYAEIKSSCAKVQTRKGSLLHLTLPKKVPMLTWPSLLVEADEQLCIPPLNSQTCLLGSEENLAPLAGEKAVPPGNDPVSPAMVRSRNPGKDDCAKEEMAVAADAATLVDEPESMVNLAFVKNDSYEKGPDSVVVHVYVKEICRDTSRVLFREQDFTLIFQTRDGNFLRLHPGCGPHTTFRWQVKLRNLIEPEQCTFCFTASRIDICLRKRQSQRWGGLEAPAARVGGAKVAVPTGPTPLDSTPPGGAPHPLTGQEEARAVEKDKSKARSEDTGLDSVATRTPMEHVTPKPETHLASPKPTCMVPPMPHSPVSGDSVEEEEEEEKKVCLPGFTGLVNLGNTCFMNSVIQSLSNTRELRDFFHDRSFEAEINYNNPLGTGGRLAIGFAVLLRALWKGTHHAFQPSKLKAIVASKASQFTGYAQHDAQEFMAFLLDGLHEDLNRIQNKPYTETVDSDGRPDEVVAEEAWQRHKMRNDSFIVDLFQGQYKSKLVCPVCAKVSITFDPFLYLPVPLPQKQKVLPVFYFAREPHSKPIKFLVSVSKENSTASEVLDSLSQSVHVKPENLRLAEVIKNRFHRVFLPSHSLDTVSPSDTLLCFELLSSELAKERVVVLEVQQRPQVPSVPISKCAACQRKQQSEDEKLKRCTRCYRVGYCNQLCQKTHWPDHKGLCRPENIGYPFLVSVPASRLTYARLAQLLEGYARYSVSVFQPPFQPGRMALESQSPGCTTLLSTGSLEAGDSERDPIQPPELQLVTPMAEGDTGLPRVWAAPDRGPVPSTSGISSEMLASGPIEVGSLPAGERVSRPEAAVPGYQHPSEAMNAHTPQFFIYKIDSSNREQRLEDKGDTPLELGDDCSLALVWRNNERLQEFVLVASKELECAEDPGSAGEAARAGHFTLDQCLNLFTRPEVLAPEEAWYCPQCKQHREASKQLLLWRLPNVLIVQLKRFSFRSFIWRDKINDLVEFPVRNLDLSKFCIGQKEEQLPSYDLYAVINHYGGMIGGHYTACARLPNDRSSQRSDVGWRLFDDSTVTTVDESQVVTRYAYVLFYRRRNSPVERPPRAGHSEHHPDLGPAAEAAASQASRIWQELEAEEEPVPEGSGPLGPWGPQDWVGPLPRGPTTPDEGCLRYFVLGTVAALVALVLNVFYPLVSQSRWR
Procedure, shortened: (§1)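 Labelled DUBs from HEK293T lysate were NeutrAvidin-enriched, digested with LysC and trypsin, and run by diaPASEF LC-MS/MS. Before that, each 495 µg sample in Tris/CHAPS/IGEPAL buffer with protease inhibitors was treated in triplicate with fragment at 200 µM or vehicle for 3 h, then with Biotin-Ahx-Ub-VS at 0.5 µM final for 1 h. Values are average log2 ratios of fragment over vehicle by unpaired t-test, based on global-median-normalised Spectronaut label-free quantities from proteins with ≥2 unique peptides.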

[2] = molecular target: USP24 (UniProt Q9UPU5)
Procedure, shortened: as §1

[3] = molecular target: T2, USP25 (UniProt Q9UHP3)
T2 sequence (whole entry): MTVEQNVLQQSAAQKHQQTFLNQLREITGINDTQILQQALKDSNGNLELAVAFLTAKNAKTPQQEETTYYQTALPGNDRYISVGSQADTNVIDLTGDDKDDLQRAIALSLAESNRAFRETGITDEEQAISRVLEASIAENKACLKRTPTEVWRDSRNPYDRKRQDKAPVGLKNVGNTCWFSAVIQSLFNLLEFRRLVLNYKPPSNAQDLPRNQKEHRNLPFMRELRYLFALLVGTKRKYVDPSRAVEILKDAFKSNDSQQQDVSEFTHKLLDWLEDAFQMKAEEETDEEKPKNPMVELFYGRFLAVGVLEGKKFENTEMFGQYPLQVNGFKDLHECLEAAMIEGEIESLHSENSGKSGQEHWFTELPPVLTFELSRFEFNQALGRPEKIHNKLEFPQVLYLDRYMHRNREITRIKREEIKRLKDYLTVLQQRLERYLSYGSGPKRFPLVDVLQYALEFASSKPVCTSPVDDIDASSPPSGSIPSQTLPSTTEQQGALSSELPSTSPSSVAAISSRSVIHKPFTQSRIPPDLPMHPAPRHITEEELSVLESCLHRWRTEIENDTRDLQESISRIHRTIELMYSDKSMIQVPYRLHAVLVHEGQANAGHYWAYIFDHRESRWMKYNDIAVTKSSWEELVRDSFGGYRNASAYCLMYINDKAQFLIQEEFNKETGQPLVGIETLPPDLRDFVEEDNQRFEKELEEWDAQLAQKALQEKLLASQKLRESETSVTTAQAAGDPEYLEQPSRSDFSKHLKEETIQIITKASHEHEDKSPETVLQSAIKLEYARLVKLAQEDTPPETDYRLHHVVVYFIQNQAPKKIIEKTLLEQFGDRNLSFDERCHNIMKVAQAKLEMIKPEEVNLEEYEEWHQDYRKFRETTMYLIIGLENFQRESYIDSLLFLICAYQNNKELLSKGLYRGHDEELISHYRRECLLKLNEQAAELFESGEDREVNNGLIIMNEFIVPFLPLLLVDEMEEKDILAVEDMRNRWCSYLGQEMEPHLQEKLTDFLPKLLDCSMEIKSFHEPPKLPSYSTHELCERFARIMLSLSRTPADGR
Procedure, shortened: as §1

[4] = molecular target: T3, USP28 (UniProt Q96RU2)
T3 sequence (whole entry): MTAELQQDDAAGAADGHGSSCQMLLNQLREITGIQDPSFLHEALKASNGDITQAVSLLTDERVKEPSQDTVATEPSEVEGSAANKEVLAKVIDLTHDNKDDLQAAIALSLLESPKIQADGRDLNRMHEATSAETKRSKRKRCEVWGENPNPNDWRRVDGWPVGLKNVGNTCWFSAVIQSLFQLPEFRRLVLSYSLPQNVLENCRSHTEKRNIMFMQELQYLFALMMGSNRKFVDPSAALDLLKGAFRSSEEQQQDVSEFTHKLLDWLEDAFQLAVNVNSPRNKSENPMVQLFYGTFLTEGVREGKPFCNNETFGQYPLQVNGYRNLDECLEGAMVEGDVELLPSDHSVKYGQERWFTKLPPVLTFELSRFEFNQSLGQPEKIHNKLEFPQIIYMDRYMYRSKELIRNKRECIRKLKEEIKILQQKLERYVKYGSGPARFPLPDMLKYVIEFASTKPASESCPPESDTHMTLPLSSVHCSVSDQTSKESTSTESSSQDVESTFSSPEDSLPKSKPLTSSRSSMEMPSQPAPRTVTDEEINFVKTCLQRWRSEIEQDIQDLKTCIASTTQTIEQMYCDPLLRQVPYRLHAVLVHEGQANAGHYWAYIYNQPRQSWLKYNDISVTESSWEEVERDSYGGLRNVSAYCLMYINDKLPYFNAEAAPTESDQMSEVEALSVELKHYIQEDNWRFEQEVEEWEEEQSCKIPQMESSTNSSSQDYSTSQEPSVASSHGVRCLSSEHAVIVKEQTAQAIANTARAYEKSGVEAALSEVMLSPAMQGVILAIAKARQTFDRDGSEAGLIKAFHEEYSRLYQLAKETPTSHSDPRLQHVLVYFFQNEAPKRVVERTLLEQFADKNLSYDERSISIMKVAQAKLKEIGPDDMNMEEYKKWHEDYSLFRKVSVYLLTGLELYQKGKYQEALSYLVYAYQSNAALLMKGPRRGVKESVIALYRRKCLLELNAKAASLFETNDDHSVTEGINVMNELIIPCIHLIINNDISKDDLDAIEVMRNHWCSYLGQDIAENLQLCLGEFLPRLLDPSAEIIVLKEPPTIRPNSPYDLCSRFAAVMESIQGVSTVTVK
Procedure, shortened: as §1

Measured: log2 ratio of Biotin-Ahx-Ub-VS probe labelling

Sequence of USP24 (Q9UPU5 whole entry): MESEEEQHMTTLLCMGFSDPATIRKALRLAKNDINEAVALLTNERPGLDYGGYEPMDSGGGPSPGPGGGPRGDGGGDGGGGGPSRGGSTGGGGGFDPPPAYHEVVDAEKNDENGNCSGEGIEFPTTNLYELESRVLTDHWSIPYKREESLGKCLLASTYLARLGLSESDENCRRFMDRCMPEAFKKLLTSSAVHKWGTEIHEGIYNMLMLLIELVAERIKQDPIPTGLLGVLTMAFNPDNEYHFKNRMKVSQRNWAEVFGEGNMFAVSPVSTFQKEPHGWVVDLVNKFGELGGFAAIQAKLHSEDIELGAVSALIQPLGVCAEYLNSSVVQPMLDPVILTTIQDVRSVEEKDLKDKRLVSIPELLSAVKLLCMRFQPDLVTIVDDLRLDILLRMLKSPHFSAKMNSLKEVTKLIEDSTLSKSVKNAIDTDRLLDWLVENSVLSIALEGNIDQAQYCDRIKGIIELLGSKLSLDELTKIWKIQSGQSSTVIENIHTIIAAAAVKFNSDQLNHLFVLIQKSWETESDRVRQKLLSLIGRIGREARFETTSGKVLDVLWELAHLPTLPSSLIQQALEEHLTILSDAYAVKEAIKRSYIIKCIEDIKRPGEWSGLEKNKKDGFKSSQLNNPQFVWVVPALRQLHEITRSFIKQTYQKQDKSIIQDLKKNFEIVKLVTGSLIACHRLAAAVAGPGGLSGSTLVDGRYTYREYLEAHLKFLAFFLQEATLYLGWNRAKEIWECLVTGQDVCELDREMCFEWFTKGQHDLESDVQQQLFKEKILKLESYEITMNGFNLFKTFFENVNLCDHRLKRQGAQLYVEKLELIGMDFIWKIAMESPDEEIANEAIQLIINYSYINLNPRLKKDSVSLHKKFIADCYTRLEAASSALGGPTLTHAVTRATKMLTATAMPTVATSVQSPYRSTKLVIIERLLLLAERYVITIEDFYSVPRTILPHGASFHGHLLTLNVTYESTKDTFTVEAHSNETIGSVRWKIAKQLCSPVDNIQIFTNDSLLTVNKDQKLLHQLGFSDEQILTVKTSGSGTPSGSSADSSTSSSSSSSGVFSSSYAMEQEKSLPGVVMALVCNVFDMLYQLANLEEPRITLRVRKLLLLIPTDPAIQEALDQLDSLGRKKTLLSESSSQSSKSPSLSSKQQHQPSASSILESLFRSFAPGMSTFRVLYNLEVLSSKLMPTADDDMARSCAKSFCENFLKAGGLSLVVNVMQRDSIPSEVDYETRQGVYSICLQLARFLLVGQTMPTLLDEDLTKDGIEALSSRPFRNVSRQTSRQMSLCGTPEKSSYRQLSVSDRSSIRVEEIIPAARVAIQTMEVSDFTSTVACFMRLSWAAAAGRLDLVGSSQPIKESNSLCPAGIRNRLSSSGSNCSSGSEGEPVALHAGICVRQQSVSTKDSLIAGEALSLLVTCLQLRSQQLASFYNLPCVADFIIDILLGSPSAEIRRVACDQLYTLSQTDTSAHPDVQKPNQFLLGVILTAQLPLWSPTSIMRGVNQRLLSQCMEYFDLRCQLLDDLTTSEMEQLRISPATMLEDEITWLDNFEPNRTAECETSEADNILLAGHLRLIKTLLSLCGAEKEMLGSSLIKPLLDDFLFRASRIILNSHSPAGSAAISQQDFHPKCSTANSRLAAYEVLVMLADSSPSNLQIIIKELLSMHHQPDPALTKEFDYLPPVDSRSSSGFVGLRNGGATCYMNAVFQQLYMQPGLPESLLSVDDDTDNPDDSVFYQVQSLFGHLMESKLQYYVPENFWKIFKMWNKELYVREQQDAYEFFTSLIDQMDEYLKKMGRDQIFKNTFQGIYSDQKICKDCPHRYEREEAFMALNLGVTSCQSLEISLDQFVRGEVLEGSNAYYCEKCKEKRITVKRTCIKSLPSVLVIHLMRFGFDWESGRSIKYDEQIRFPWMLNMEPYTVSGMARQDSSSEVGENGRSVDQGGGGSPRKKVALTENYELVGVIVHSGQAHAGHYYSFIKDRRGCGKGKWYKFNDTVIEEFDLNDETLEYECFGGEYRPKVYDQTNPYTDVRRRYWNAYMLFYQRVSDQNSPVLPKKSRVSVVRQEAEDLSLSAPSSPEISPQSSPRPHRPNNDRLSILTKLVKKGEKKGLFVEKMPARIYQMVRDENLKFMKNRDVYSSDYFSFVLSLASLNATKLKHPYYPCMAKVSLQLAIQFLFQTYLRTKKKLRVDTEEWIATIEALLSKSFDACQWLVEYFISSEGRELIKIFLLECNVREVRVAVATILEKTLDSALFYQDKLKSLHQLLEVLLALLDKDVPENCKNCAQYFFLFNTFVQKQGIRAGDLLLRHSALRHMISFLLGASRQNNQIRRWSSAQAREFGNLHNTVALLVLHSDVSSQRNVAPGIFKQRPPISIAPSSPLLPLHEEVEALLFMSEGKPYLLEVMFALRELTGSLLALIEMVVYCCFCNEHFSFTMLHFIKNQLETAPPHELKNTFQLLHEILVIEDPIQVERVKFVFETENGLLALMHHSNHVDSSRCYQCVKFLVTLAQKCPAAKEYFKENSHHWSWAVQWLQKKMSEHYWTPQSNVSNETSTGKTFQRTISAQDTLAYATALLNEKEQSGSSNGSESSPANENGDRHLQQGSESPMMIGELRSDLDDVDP

Cl.O=C(CN1CCN(C(=O)CCl)CC1)Nc1ccc(F)cc1
inactive: [1] -0.172 | [2] -0.098 | [3] 0.0867 | [4] 0.0845

From the supplement of paper PMC11732987, “Enantioselective OTUD7B fragment discovery through chemoproteomics screening and high-throughput optimisation” (Communications Chemistry, 2025)
